This passage reports binding signal results from paper PMC5700166.

In the assay the target is T1, GST-Co-NF-kB (Capsaspora owczarzaki, UniProt F1ARL5 200-546).
T1 sequence: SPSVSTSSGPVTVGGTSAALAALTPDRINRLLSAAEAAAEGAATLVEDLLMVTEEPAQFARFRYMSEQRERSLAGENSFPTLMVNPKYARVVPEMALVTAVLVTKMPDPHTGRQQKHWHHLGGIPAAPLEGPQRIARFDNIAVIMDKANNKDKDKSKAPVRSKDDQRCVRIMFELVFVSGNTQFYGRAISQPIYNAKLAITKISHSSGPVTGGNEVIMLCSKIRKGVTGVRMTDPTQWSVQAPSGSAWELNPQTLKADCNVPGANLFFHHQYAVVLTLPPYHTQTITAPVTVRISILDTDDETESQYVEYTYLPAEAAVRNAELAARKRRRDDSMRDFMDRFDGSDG
Nature of the assay: protein-binding microarray (PBM); PBM: ~300 nM protein, 6 mM HEPES pH 7.8, 80 mM KCl, 0.5 mM EDTA, 0.5 mM EGTA, 6% glycerol, 35 ng/ul poly-dIdC, 1% milk, 1 h, room temperature; Ap Aiptasia and Nv Nematostella (sea anemones) / Co Capsaspora / Aq Amphimedon (sponge) / Dm Drosophila / Hu human; RHD is the Rel homology domain; high values mean tight binding. The following applies: dsDNA, one strand shown.
For the sequence “CCGATTAACATCAGACAATCCCCTGATGTTAATCGGGTCTTGATTCGCTTGACGCTGCTG”, the binding signal is 2.24 z-score.
Consider “CCGATTAACATCAGGAAAACCCCTGATGTTAATCGGGTCTTGATTCGCTTGACGCTGCTG”, for which the binding signal stood at 2.41 z-score.
In the case of “CCGATTAACATCAGGGAAATCACTGATGTTAATCGGGTCTTGATTCGCTTGACGCTGCTG” it was 2.62 z-score; in that of “CCGATTAACATCAGGAAAATCCCTGATGTTAATCGGGTCTTGATTCGCTTGACGCTGCTG”, 2.51 z-score.
Regarding “CCGATTAACATCAAAAAGCCCCCTGATGTTAATCGGGTCTTGATTCGCTTGACGCTGCTG”, the binding signal is 3.86 z-score.
With “CCGATTAACATCAAATCTCCCCCTGATGTTAATCGGGTCTTGATTCGCTTGACGCTGCTG” the figure was 10.1 z-score.
Sequence “CCGATTAACATCACACTACCCCCTGATGTTAATCGGGTCTTGATTCGCTTGACGCTGCTG” gave a binding signal of 3.89 z-score.
“CCGATTAACATCAGGGGGAAACATGATGTTAATCGGGTCTTGATTCGCTTGACGCTGCTG” yielded a binding signal of 10.9 z-score.
In the case of “CCGATTAACATCAGGGGGAACGATGATGTTAATCGGGTCTTGATTCGCTTGACGCTGCTG” it was 7.4 z-score.
For “CCGATTAACATCAAGTATCCCCCTGATGTTAATCGGGTCTTGATTCGCTTGACGCTGCTG”, the binding signal came out at 7.27 z-score.
For “CCGATTAACATCAATCTTTCCCCTGATGTTAATCGGGTCTTGATTCGCTTGACGCTGCTG”, the binding signal came to 8.32 z-score.
As to “CCGATTAACATCAAAATTACCCATGATGTTAATCGGGTCTTGATTCGCTTGACGCTGCTG”, the binding signal is 2.84 z-score.
In turn, “CCGATTAACATCACAAAAGTCCCTGATGTTAATCGGGTCTTGATTCGCTTGACGCTGCTG” returned a binding signal of 2.27 z-score.
“CCGATTAACATCAGGGGGCAATATGATGTTAATCGGGTCTTGATTCGCTTGACGCTGCTG” had a binding signal of 4.37 z-score.
With “CCGATTAACATCAGGGGACTACCTGATGTTAATCGGGTCTTGATTCGCTTGACGCTGCTG” the figure was 2.47 z-score; with “CCGATTAACATCACGGGATTTGGTGATGTTAATCGGGTCTTGATTCGCTTGACGCTGCTG”, 1.17 z-score.
Take “CCGATTAACATCACAAAGTCCCCTGATGTTAATCGGGTCTTGATTCGCTTGACGCTGCTG”: the binding signal stood at 2.97 z-score.
The sequence “CCGATTAACATCAGAAATATCCCTGATGTTAATCGGGTCTTGATTCGCTTGACGCTGCTG” displayed a binding signal of 1.62 z-score.
With “CCGATTAACATCAGGGGGTTGGATGATGTTAATCGGGTCTTGATTCGCTTGACGCTGCTG” the figure was 2.05 z-score.
“CCGATTAACATCACTACCCCCCCTGATGTTAATCGGGTCTTGATTCGCTTGACGCTGCTG”: the binding signal was determined as 5.59 z-score.
In the case of “CCGATTAACATCAAATTCCCGGGTGATGTTAATCGGGTCTTGATTCGCTTGACGCTGCTG” it was 4.43 z-score; in that of “CCGATTAACATCAAATTACCCCCTGATGTTAATCGGGTCTTGATTCGCTTGACGCTGCTG”, 8.18 z-score.
With “CCGATTAACATCAAAAAAACCCCTGATGTTAATCGGGTCTTGATTCGCTTGACGCTGCTG” the figure was 3.62 z-score; with “CCGATTAACATCAGGGGATACACTGATGTTAATCGGGTCTTGATTCGCTTGACGCTGCTG”, 3.62 z-score.
With “CCGATTAACATCAATTTTCCCCATGATGTTAATCGGGTCTTGATTCGCTTGACGCTGCTG” the figure was 9.2 z-score; with “CCGATTAACATCAAAAATCCCACTGATGTTAATCGGGTCTTGATTCGCTTGACGCTGCTG”, 1.65 z-score; with “CCGATTAACATCAGCAATTCCCCTGATGTTAATCGGGTCTTGATTCGCTTGACGCTGCTG”, 5.7 z-score.
With “CCGATTAACATCAGGGAAAAGTATGATGTTAATCGGGTCTTGATTCGCTTGACGCTGCTG”, the binding signal is 4.73 z-score.
In turn, “CCGATTAACATCAATAACCCCCCTGATGTTAATCGGGTCTTGATTCGCTTGACGCTGCTG” returned a binding signal of 4.7 z-score.
With “CCGATTAACATCAGGGCATCCCCTGATGTTAATCGGGTCTTGATTCGCTTGACGCTGCTG” the figure was 2.46 z-score; with “CCGATTAACATCAGGGGGAGATATGATGTTAATCGGGTCTTGATTCGCTTGACGCTGCTG”, 8.37 z-score.
With “CCGATTAACATCAGGGGATCCCCTGATGTTAATCGGGTCTTGATTCGCTTGACGCTGCTG” the figure was 7.53 z-score.
With “CCGATTAACATCACCCAATTCCCTGATGTTAATCGGGTCTTGATTCGCTTGACGCTGCTG” the figure was 2.69 z-score.
For the sequence “CCGATTAACATCAAGGGGAAAACTGATGTTAATCGGGTCTTGATTCGCTTGACGCTGCTG”, the binding signal was found to be 8 z-score.
In the case of “CCGATTAACATCAGGAAATCCCCTGATGTTAATCGGGTCTTGATTCGCTTGACGCTGCTG”, the binding signal stood at 4.46 z-score.
With “CCGATTAACATCATTTGGGAAAATGATGTTAATCGGGTCTTGATTCGCTTGACGCTGCTG” the figure was 2.04 z-score; with “CCGATTAACATCAATATTCCCCATGATGTTAATCGGGTCTTGATTCGCTTGACGCTGCTG”, 8.46 z-score; with “CCGATTAACATCAGATTTCCCCCTGATGTTAATCGGGTCTTGATTCGCTTGACGCTGCTG”, 11 z-score.
Regarding “CCGATTAACATCAGGGCTGCCCCTGATGTTAATCGGGTCTTGATTCGCTTGACGCTGCTG”, the binding signal stood at 1.21 z-score.
